The text below walks through data of PubChem BioAssay (NCI).

“And” between values parts separate entries of the source, which are not always exact repeats. Identical values can stand only once. Compounds without any hit were thinned out: in the full panel of roughly 83,000, 20% have a hit.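 For each line, cells grew in 96-well plates with the test compound present at a single concentration for 48 hours.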 Unmarked numbers belong to inactive results. The source made the active and inactive calls. How the source made its calls: active means growth percent below 10; inactive means the rest.

The subject of this assay is MDA-MB-468 breast. Briefly: NCI-60 one-dose screen, 48 h (100 = growth as untreated, 0 = no growth, -100 = all killed). Particulars: 10 µM unless noted.
As to `CC(C)[C@@]12C[C@@H](OC(=O)COC(=O)c3ccccc3)[C@@](C)(O1)[C@@H]1CC[C@@H](C)[C@H]1[C@@H]2OC(=O)/C=C/c1ccccc1`, the growth was 85.4%.
For the compound `Oc1ccc(CSc2nnc(-c3cnccn3)n2-c2ccccc2)c2cccnc12`, the growth is 5.53% (active).
As for `CCN(CC)CCC(CNc1ccnc2cc(Cl)ccc12)c1ccc(OC)cc1` (stereo not given), the figure is 9.36% (active) and -3.58% (active); as for `CCN(CC)CCCC(C)Nc1ccnc2c(OC)cccc12` (stereo not given), 117%; as for `Cc1ccc(Nc2nc(N)c3ccccc3n2)cc1Cl`, 48%.
The result for `Cc1ccc(C)n1-c1ccccc1-n1c(C)ccc1C` reads 104%; that for `COc1ccc(/C(=C2/O[C@@H]([C@H]3COC(C)(C)O3)[C@H]3OC(C)(C)O[C@@H]23)c2cc(OC)c(OC)c(OC)c2)cc1O`, 113%.
The result for `Cc1nc2c(O)cccc2cc1CO` reads 95.2%; that for `N#Cc1c(-c2ccc(Cl)cc2)nc(SCc2ccccc2)nc1N1CCNCC1`, 10.3%.
In the case of `O=C(O)COc1ccc([N+](=O)[O-])cc1Cl`, the growth is 104%.
With `CCCC(=O)NC(c1cccnc1)c1ccc2c(C)ccnc2c1O` (stereo not given), the growth is -2% (active).
For the compound `Cc1cc(N(CCCNc2ccnc3cc(Cl)ccc23)Cc2ccccn2)nc(N2CCOCC2)n1`, the growth was 78.8%.
For `Nc1ccc(N)c2c1C(=O)c1cccc([N+](=O)[O-])c1C2=O`, the growth was 54.8%.
As for `COc1ccc(CNc2nc3ccccc3c3c(=O)c4ccccc4sc23)cc1OC`, the growth was 57.4%.
Take `CC(C)(C)NCCC(O)c1cc2c(Cl)cc(Cl)cc2c2cc(C(F)(F)F)ccc12` (stereo not given): the growth was -85.7% (active).
With `Nc1ncc(-c2ccc3ncnc(Nc4cccc(Cl)c4F)c3c2)cn1`, the growth is -5.52% (active).
Take `CCc1ccc(C(c2ccc(CC)cc2)C(Cl)(Cl)CCl)cc1`: the growth was 95.8%.
As to `O=S(=O)(Nc1cc(Sc2cccc3cccnc23)c(O)c2ccccc12)c1ccccc1`, the growth is -42.6% (active).
The result for `CC/C=C\C[C@H]1C/C=C2/C(=O)C=C[C@@H]2C/C=C\CCCC(=O)O1` reads -33.6% (active); that for `C/C(=C(/C)C1CC1CCN(C(=O)c1ccc([N+](=O)[O-])cc1)S(=O)(=O)c1ccc(C)cc1)C1CCCCC1` (stereo not given), 82.5%.
For the compound `N#Cc1ccc(OC(=O)Nc2cc(Cl)cc(Cl)c2)cc1`, the growth was -16.4% [100 µM] (active).
Take `O=c1ccc2nc(C(F)(F)F)nn(-c3ccccc3)c-2c1`: the growth is -73.5% (active).
For `COc1cccc(-c2nn(-c3ccccc3)cc2-c2ccnc(NCCNS(=O)(=O)c3ccc(Cl)cc3)c2)c1`, the growth was 16.9%.
Consider `CCCCCCCCN(CCCCCCCC)CCCCCCCCCN1CCCc2cc(OC)ccc21`, for which the growth is 61.8%.
As to `O=C(O)CCCCSCCCCC(=O)O`, the growth was 95.3%.
